About 83,000 compounds went through this panel and 20% of them were active in at least one assay; those are over-represented in the sample as a whole.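 Single-dose data. Exposure time 48 hours. Values below 10 considered active.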 Values without a mark were called inactive. Calls of active or inactive are those of the source.
These molecules were tested on MDA-MB-468 breast (assay: NCI-60 one-dose screen, 48 h (100 = growth as untreated, 0 = no growth, -100 = all killed)). Settings: 10 µM unless noted.

| Structure (SMILES) | growth |
| --- | --- |
| Cc1nc2sc(C(=O)Nc3cccc(Cl)c3C)c(N)c2cc1C(=O)c1ccccc1 | -4.28% (active) |
| COc1ccc(C(=O)COC(=O)[C@H](C[Se][Se]C[C@H](NC(=O)c2ccc(Br)cc2F)C(=O)OCC(=O)c2ccc(OC)cc2)NC(=O)c2ccc(Br)cc2F)cc1 | -51.3% (active) |
| O=[N+]([O-])c1cc(C(F)(F)F)ccc1Sc1ccc(C(F)(F)F)cc1[N+](=O)[O-] | -4.58% (active) |
| O=C(N/N=C/c1ccc(OC(F)F)c(OC2CCCC2)c1)c1cnn2c1NC(c1ccccc1)C2 (stereo unspecified) | 84% |
| CCCCCCCSc1ncnc2[nH]ncc12 | 68.8% |
| CCOC(=N)CC(=O)Nc1cccc(C)c1Cl | 90.8% |
| O=c1c2cc(-c3ccc(F)cc3F)ccc2n(O)c(=O)n1-c1cccc(C(F)(F)F)c1 | -0.858% (active) |
| CN1C(=O)/C(=C/c2ccc(C(=O)Nc3ncc(Cc4ccc(F)cc4)s3)cc2)SC1=S | 25.2% |
| O=C1NC(=O)c2c1c1c3ccccc3[nH]c1c1oc3ccc(F)cc3c21 | 8.7% (active) |
| COC1=CC=CC2(OC)C3(O)CCCc4cccc(c43)N3C(=O)COC132 (stereo unspecified) | 115% |
| COc1ccc2c(c1)CC=C1[C@@H]2CC[C@]2(C)C(=O)/C(=N/O)C[C@@H]12 | 63.2% |
| CCCCCCCCCCCCOC(=O)/C=C\C(=O)NC(N)=O | 82.1% |
| COc1ccc(C2=NNC(c3ccc(Oc4nc5c(c(=O)n(C)c(=O)n5C)n4C)c(OC)c3)C2)cc1 (stereo unspecified) | 89.5% |
| C=C(C)[C@@H]1CC[C@]2(C(=O)N[C@H](CO)Cc3ccccc3)CC[C@]3(C)[C@H](CC[C@@H]4[C@@]5(C)CCCNC(C)(C)[C@@H]5CC[C@]43C)[C@@H]12 | -90.5% (active) |
| COC1=CC(c2ccc[nH]2)=N/C1=C\c1[nH]c(C)c(C(=O)OC(C)C)c1C | -74.1% (active) |
| CN1C[C@@H](c2ccc(Cl)cc2)[C@]2(NC(=S)N(c3ccccc3)C2=O)[C@@]12C(=O)NC1C=CC(Br)=C[C@H]12 (stereo partly specified) | 67.7% |
| CC1(C)OB(O)c2cc(-c3nc4ccc5[nH]ncc5c4c4c3CCCC4)ccc21 | 69.5% |
| Cc1c2ccccc2nc2c1ccc1cccnc12 | 89.8% |
| O=S(=O)(Nc1cc(Br)c(O)c2ccccc12)c1ccc(F)cc1 | -48.5% (active) |
| COc1cc(OC)cc(-c2ccc(-c3ccc(C(=N)N)s3)s2)c1 | -76.9% (active) |
| Cn1ccnc1C(=O)/C=C/c1ccc(CC(=O)Nc2ccc(C(F)(F)F)cc2)cc1 | -6.59% (active) |
| CN(C)c1ccc2nc3ccc(=[N+](C)C)cc-3oc2c1 | -15.4% (active) |
| Clc1ccc(C2CC(c3cccc(Nc4ccncc4)c3)=NN2c2cc(Cl)cc(Cl)c2)cc1 (stereo unspecified) | 84.9% |
| CCOC(=O)c1cc(C(=O)c2cc(OC)c(OC)c(OC)c2)n2ccccc12 | -7.14% (active) |
| C=C1CC[C@@H]2[C@](C)(COC(C)=O)[C@H](OC(C)=O)CC[C@@]2(C)[C@@H]1CC(Nc1ccc(S(=O)(=O)Nc2nc(C)cc(C)n2)cc1)C1=CCOC1=O (stereo partly specified) | 41% |
| CC(NC(=O)Oc1cccc2ccccc12)c1ccccc1 (stereo unspecified) | 107% |
